Data published in PubChem BioAssay AID1159506 (National Center for Advancing Translational Sciences (NCATS), 2015).
In all, about 59,000 sequences were measured (the read-out: median about -0.00055, lowest 2% from about -2 on). This excerpt belongs to a sample that is enriched for the lowest values.

Assay: Identification of proteins required for the processing of the EWS-FLI1 nascent transcript;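 note: robust z of luciferase light less the median z of siRNAs with the same seed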
Settings: TC32 Ewing sarcoma NR0B1-luc vs CMV-luc (EWS-FLI1 target promoter against control promoter), 48 h; screened at 20 nM (by protocol)
Protocol: Ewing sarcoma (ES) cells depend on the EWS-FLI1 fusion transcription factor for cell survival. Using an assay of EWS-FLI1 activity and genome-wide siRNA screening we have identified proteins required for the processing of the EWS-FLI1 nascent transcript. Parallel genome-wide siRNA-mediated RNAi screens were conducted in Ewing sarcoma TC32 cell lines expressing a luciferase (luc) reporter protein driven by either the promoter of the EWS-FLI1 target gene NR0B1 (TC32-NR0B1-luc) or the CMV promoter (TC32-CMV-luc). Luciferase activity was assessed 48 hours post siRNA-transfection.
Twenty microl of serum-free media containing Lipofectamine RNAiMax (0.05 microl) was added to wells containing siRNA (0.8 pmol). Lipid and siRNA were allowed to complex for 45 min at ambient temperature before addition of 600 cells in RPMI-1640, 20% FBS to yield final transfection mixtures containing 20 nM siRNA in RPMI-1640, 10% FBS. Luciferase expression was measured using OneGlo (Promega, Madison, WI). The genome-wide screening campaign was conducted using Ambion's human genome library version 4.1 (Ambion, Austin TX). This library targets approximately 21000 human genes, three siRNAs per gene. Each siRNA is arrayed in an individual well of a 384-well plate. Parallel transfections were conducted in TC32-NR0B1-luc and TC32-CMV-luc cell lines and luciferase expression (OneGlo, Promega) was assayed 48 h later on a PerkinElmer Envision 2104 Multilabel plate reader (PerkinElmer, Waltham, MA). Qiagen's AllStars Negative control was incorporated on all screening plates for normalization (16 wells per plate). Qiagen, Germantown, MDsiGL4 was incorporated as a positive transfection control (16 wells per plate) on all plates. […] The raw luciferase data for the NR0B1- and CMV-luc screens were normalized and z-score-MAD transformed using standard methods (Chung et al., 2008). The miRNA-like seed sequence of every siRNA was determined and the median z-score for all siRNA sequences with the same seed sequence was calculated. This z-score was subtracted from the z-score associated with each siRNA with that seed sequence to generate a seed-adjusted z-score value (Z) that was used when the results for the three siRNAs corresponding to each gene were compared (Marine et al., 2012)

Row | Sequence | seed-corrected z-score
1 | UGGUCUAUAGUAUUCAUGC against YTHDF2 | -0.0088
2 | UAAAGAGUGGUGUUGGUGG against RSPH3 | -0.756
3 | AAGACAAUAAUGUUGCUGC against CLDN17 | -0.436
4 | UUCUUGGUGUUGUAGAAGG against AGPAT2 | 0.219
5 | UUGGGAAGCAGGUGCAUGC against LAIR1 | -2.03
6 | UUGUGCACCACGAGAGUAG against RAB40AL | -2.28
7 | UUAUUGACACUUGUUCAAG against COX7A1 | 0.106
8 | UUCUCUAUCUCAUGAAUCC against RAB19 | 0.0141
9 | UUCAGUAGAAGUUUCAUCU against POLR2H | -3.55
10 | UGCUCUCUCAGAAUCUCGC against SPA17 | -0.647
11 | AACGGGAACACCGACAACA against OPRL1 | -0.00815
12 | UAGCUAUUACCUUACAUUG against HRG | 0.409
13 | AAGAGAAUCAAAAUAGUGG against GPR63 | -0.548
14 | AUUGUGAUGAACCUCGUCC against ARHGAP40 | -0.617
15 | UAGACUAGAAUGGUCACUC against DDIAS | 0.728
16 | UUUAGUUCUUCCCUUAUGG against PDGFC | -0.075
17 | UUUCAUAGUAAUCGUAGAC against LOC728715 | 0.493
18 | UAUGAUUAAGAAUGAAACC against OR6C1 | 0.426
19 | UUCUGCAAAGCGCCACAGG against SLC22A31 | -2.24
20 | AAAUCUGCACUCUUGGUCA against RGS11 | -2.54
21 | AAACUUGUACACGUUCUUG against RPN2 | 1.31

Row | Sequence | seed-corrected z-score
22 | UCUAUUUUGACCGAGUAUG against CKAP4 | 0.169
23 | UGCAGAUGCGGAAAGCUGC against LOC388692 | 0.336
24 | AAGGAUAUGAAGGUAAUUC against ZNF518A | -0.0667
25 | AUUCUUAAUCUUUACAUCC against BRDTP1 | 0.809
26 | UAGAUUCUCGUGCACAGCC against KIFC3 | 0.0224
27 | UUUACAGCUGAUGAUAUGG against RWDD4 | -0.249
28 | UAGGUGUUGAUGAUCUCCC against XAB2 | -2.44
29 | AUUCACACCAGUAUUAGUG against KIAA1456 | 0.152
30 | AUUGUAAUCGCGAAUAUCC against MESDC2 | 0.809
31 | AUUGUAACGGGUUUUGUUC against CHRNB4 | -0.325
32 | UGAUUAUUAGGUACUACCC against RCN2 | -2.4
33 | UUGCAAUUGAAUUCACAGC against SRI | -0.0706
34 | UAUAUCUGCAACACGGUGG against SND1 | 0.153
35 | UUUCGGUACUCGGUUAACC against EIF3FP3 | 0.962
36 | UGGUCUAAGGCUUUGAUGC against KLK2 | -0.348
37 | UUCCGGAUCAGAUCAUGGG against FAM118A | -0.123
38 | AAUGUUGUUCUGUUUGUCC against FAM122C | -1.09
39 | UUUUCGCUACUUGAGUUGC against SLC35F5 | -1.12
40 | UCUCUUGAUGUGGACACUC against ITGAD | -0.0619
41 | AUCGGGAAGAGAGUGUAUC against PTAFR | 0.45
42 | UUUGGGUCGUUGUACAUCU against AGBL4 | -2.02

Row | Sequence | seed-corrected z-score
43 | UUAUUUCUCAGCUCGUUGG against STX6 | -2.43
44 | UUCUGGAUUAGAAAGGUUC against NKRF | 0.43
45 | ACAAUAAUUAAGACAUUGC against OR4K1 | 0.433
46 | UUCGUUACAGAACUGACCG against YEATS2 | -0.228
47 | AAUGGACCUAGAUUUCAGG against C16orf59 | 1.27
48 | UCUUGUGCUAAAUCCCUGC against BRINP3 | -0.668
49 | AUUCUUACCACAACUAUCC against SRP14 | -0.807
50 | AAUUUAAUAGUGUUUGUGC against PLPP4 | 0.11
51 | AACGGAACCUGUGAGAUCC against LARS2 | -0.262
52 | UAUUGUCCAAAUGCUCAGG against SALL1 | -0.159
53 | UGCGUGUCUUCUUUAACCU against FAM174B | -0.0387
54 | UUUGGUUUGAGCAGUCAAG against COMMD1 | -2.03
55 | UUGGUGGUGAACAUAGGGA against TAL1 | -0.201
56 | UGGUCAUUUGGUAUGAGGC against CAPRIN2 | 0.0796
57 | UGCUGAAUGAGGUACGUGC against ZNF550 | -0.438
58 | UCUGCUUGGAAAUAUCUCG against GRSF1 | -4.11
59 | AACUGUUCCAUCGACUUGG against RASAL1 | -0.492
60 | UAAAGUACUGUCGUCAAUG against STOX2 | -2.26
61 | UUGGAAUACAUUGCCGUUC against SSR1 | -0.807
62 | UCCUGGAUACGCAACUUGA against C2orf68 | -0.63
63 | UGAUGAUCUACACUGAUUC against FAM91A1 | -2.35

Row | Sequence | seed-corrected z-score
64 | UUAGUUGCUGACUUUCUCC against TRAPPC9 | -2.06
65 | UCCCAACCCAGUCAUAACC against BEST3 | 0.332
66 | UCAGAAGUAACAGCAGAUC against FANCG | 0.307
67 | UGCUUUAACUGGAUACAUC against NPHP1 | -2.27
68 | AGAUUUAUAAUAAUCCCAC against C11orf72 | 0.747
69 | AUGACAAUCACAUUCCUCU against AKR1B10 | 0.0562
70 | AAAGACUCCAUAUAGACGG against ROR1 | -0.522
71 | UUGCGAUGGAAAGACAUGU against CD5 | 0.451
72 | UAUGCGCUUUGAGACUAGC against ZNF236 | -0.344
73 | UCAUUGUUCAAGGUCAUUC against ABTB2 | 0.182
74 | UCCCUAACAAAGCAUGUAC against ISL1 | -0.138
75 | UACAAUUACAUCAUCGUCC against GLT8D2 | -0.139
76 | AUCUCUUUUAUCAGGGUUG against VEGFB | -2.11
77 | AACCGUGUAACCAUAGCUC against GABRQ | 0.126
78 | UUCAAGUUUGUUCUCAGAC against GOLGA6L7P | -0.298
79 | UUCCCUCUUUGGGUCUUCC against SNX11 | 0.0123
80 | UCGCUGAUCAGCAUGACCU against ITFG2 | -0.4
81 | AUAGACAUCUGAUCCGUUC against PGK1 | -0.0528
82 | UCUGGAAUUUGGGUUGAUG against C1orf105 | -0.114
83 | UCUUUGAGCAGCUUCCAGC against SOX4 | -5.6
84 | UCUGAAUCCACUAACACUG against TMEM87B | -0.0559
